The values that follow come from PubChem BioAssay AID1224921 (Broad Institute, 2016).

The whole screen tested about 1,400 compounds, of which about 350 (25%) were called active. Inconclusive results (about 2%) are left out. The rule behind the calls is not given here. A selection follows. Measured potencies and affinities stand elsewhere.

A short description of this assay: C. difficile growth inhibition, confirmation, 4-point retest (AID 1224921).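 Note: plate controls were DMSO wells for no effect and levofloxacin 16 µg/mL wells for full effect.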 The following applies: Clostridioides difficile clinical isolate growth, OD600, 24 h, active compounds read low; at 30 µM unless noted.
As for `CNC[C@@H]1Oc2cc(-c3cccnc3)ccc2S(=O)(=O)N([C@@H](C)CO)C[C@H]1C`, the max activity was -5.58% [at 1.95 µM] (inactive).
With `COc1ccc(-c2cnc3c(c2)C(=O)N([C@H](C)CO)C[C@H](C)[C@H](CN(C)C(=O)Nc2ccc(F)cc2)O3)cc1` the figure was 13.9% (inactive).
To `Cc1ccc(-c2ccc3c(c2)O[C@H](CN(C)Cc2ccncc2)[C@H](C)CN([C@@H](C)CO)S3(=O)=O)cc1` belongs 37.3% (inactive).
With `CCS(=O)(=O)Nc1ccc2c(c1)C(=O)N(C)C[C@@H](OC)[C@@H](C)CN(CC1CCCC1)[C@H](C)CO2` the figure was 10.5% (inactive).
`C[C@H](CO)N1C[C@H](C)[C@@H](CN(C)Cc2ccncc2)Oc2cc(C3=CCCCC3)ccc2S1(=O)=O`: the max activity is 25.5% [at 28.5 µM] (inactive).
With `O=C(C[C@@H]1C[C@@H]2c3cc(NC(=O)CC4CC4)ccc3O[C@@H]2[C@@H](CO)O1)NCc1cc(F)ccc1F` the figure was 18.5% (inactive); with `CO[C@@H]1CN(C)C(=O)c2cc(NC(=O)C3CCC3)ccc2OC[C@@H](C)N(Cc2ccncc2)C[C@@H]1C`, -8.85% [at 8 µM] (inactive).
With `C[C@H]1CN([C@@H](C)CO)S(=O)(=O)c2ccc(-c3ccccc3F)cc2O[C@@H]1CN(C)Cc1cccnc1` the figure was 16.6% (inactive).
To `CO[C@@H]1CN(C)C(=O)c2ccc(NC(=O)c3ccc(Oc4ccccc4)cc3)cc2OC[C@@H](C)N(C(C)=O)C[C@H]1C` belongs -13.9% [at 2.1 µM] (inactive); to `O=C(C[C@@H]1C=C[C@@H](NC(=O)c2cccc(F)c2)[C@H](CO)O1)Nc1nccs1`, 13.9% (inactive).
Turning to `COc1ccc(S(=O)(=O)Nc2ccc3c(c2)C(=O)N([C@@H](C)CO)C[C@@H](C)[C@@H](CN(C)C(=O)CCC(F)(F)F)OCCCC[C@H](C)O3)cc1`, the max activity was -14.1% [at 8 µM] (inactive).
To `CO[C@H]1CN(C)C(=O)c2cc(NS(=O)(=O)c3cccc(F)c3)ccc2OC[C@@H](C)N(Cc2cc(F)ccc2F)C[C@H]1C` belongs -7.98% [at 1.95 µM] (inactive); to `C[C@H](CO)N1C[C@H](C)[C@@H](CN(C)Cc2cccnc2)Oc2cc(C#CC3CCCC3)ccc2S1(=O)=O`, 41.2% (inactive); to `CO[C@@H]1CN(C)C(=O)c2cc(NS(=O)(=O)c3ccc(Cl)cc3)ccc2OC[C@H](C)N(C(=O)NC(C)C)C[C@H]1C`, -5.33% [at 8 µM] (inactive).
With `CCCN1C[C@H](C)[C@@H](OC)CN(C)C(=O)c2cc(NC(=O)c3cccc(OC)c3)ccc2OC[C@@H]1C` the figure was 12.1% (inactive); with `CO[C@H]1CN(C)C(=O)c2ccc(NC(C)=O)cc2OC[C@H](C)N(Cc2cccc(F)c2)C[C@H]1C`, -6.29% [at 1.95 µM] (inactive).
